Results reported in the supplement of paper PMC10849652.
Of roughly 7,900 targets only a part is listed; those with a hit were picked by preference. About 0.6% of all pairs of compound and target were hits.

Compound: CS(=O)(=O)N1CCN(Cc2cc3nc(-c4cccc5[nH]ncc45)nc(N4CCOCC4)c3s2)CC1 [pictilisib]
Assay: log2 fold change, soluble protein after heating vs DMSO (PISA); higher = thermal stabilisation; K562 cells, 10 uM, 30 min; active = over 0.2 and 3.5 SD of the protein, either way, in both replicates (recomputed)
Outline: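 K562 cells (2×10^6 cells/mL) were treated with 10 μM compound for 30 min, and aliquots were heated for 3 min over 48°C-58°C. Pooled aliquots were extracted in PBS with 0.5% NP-40 at 4°C, and the supernatant after 21,000xg for 90 min was measured by TMTpro 16plex LC-MS/MS with channel sums equalised. Reported thermal stability, relative to control samples and from duplicates, is a log2 fold change.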

Sequence of UniProt Q8IVF4 (Q8IVF4 whole entry, looked up): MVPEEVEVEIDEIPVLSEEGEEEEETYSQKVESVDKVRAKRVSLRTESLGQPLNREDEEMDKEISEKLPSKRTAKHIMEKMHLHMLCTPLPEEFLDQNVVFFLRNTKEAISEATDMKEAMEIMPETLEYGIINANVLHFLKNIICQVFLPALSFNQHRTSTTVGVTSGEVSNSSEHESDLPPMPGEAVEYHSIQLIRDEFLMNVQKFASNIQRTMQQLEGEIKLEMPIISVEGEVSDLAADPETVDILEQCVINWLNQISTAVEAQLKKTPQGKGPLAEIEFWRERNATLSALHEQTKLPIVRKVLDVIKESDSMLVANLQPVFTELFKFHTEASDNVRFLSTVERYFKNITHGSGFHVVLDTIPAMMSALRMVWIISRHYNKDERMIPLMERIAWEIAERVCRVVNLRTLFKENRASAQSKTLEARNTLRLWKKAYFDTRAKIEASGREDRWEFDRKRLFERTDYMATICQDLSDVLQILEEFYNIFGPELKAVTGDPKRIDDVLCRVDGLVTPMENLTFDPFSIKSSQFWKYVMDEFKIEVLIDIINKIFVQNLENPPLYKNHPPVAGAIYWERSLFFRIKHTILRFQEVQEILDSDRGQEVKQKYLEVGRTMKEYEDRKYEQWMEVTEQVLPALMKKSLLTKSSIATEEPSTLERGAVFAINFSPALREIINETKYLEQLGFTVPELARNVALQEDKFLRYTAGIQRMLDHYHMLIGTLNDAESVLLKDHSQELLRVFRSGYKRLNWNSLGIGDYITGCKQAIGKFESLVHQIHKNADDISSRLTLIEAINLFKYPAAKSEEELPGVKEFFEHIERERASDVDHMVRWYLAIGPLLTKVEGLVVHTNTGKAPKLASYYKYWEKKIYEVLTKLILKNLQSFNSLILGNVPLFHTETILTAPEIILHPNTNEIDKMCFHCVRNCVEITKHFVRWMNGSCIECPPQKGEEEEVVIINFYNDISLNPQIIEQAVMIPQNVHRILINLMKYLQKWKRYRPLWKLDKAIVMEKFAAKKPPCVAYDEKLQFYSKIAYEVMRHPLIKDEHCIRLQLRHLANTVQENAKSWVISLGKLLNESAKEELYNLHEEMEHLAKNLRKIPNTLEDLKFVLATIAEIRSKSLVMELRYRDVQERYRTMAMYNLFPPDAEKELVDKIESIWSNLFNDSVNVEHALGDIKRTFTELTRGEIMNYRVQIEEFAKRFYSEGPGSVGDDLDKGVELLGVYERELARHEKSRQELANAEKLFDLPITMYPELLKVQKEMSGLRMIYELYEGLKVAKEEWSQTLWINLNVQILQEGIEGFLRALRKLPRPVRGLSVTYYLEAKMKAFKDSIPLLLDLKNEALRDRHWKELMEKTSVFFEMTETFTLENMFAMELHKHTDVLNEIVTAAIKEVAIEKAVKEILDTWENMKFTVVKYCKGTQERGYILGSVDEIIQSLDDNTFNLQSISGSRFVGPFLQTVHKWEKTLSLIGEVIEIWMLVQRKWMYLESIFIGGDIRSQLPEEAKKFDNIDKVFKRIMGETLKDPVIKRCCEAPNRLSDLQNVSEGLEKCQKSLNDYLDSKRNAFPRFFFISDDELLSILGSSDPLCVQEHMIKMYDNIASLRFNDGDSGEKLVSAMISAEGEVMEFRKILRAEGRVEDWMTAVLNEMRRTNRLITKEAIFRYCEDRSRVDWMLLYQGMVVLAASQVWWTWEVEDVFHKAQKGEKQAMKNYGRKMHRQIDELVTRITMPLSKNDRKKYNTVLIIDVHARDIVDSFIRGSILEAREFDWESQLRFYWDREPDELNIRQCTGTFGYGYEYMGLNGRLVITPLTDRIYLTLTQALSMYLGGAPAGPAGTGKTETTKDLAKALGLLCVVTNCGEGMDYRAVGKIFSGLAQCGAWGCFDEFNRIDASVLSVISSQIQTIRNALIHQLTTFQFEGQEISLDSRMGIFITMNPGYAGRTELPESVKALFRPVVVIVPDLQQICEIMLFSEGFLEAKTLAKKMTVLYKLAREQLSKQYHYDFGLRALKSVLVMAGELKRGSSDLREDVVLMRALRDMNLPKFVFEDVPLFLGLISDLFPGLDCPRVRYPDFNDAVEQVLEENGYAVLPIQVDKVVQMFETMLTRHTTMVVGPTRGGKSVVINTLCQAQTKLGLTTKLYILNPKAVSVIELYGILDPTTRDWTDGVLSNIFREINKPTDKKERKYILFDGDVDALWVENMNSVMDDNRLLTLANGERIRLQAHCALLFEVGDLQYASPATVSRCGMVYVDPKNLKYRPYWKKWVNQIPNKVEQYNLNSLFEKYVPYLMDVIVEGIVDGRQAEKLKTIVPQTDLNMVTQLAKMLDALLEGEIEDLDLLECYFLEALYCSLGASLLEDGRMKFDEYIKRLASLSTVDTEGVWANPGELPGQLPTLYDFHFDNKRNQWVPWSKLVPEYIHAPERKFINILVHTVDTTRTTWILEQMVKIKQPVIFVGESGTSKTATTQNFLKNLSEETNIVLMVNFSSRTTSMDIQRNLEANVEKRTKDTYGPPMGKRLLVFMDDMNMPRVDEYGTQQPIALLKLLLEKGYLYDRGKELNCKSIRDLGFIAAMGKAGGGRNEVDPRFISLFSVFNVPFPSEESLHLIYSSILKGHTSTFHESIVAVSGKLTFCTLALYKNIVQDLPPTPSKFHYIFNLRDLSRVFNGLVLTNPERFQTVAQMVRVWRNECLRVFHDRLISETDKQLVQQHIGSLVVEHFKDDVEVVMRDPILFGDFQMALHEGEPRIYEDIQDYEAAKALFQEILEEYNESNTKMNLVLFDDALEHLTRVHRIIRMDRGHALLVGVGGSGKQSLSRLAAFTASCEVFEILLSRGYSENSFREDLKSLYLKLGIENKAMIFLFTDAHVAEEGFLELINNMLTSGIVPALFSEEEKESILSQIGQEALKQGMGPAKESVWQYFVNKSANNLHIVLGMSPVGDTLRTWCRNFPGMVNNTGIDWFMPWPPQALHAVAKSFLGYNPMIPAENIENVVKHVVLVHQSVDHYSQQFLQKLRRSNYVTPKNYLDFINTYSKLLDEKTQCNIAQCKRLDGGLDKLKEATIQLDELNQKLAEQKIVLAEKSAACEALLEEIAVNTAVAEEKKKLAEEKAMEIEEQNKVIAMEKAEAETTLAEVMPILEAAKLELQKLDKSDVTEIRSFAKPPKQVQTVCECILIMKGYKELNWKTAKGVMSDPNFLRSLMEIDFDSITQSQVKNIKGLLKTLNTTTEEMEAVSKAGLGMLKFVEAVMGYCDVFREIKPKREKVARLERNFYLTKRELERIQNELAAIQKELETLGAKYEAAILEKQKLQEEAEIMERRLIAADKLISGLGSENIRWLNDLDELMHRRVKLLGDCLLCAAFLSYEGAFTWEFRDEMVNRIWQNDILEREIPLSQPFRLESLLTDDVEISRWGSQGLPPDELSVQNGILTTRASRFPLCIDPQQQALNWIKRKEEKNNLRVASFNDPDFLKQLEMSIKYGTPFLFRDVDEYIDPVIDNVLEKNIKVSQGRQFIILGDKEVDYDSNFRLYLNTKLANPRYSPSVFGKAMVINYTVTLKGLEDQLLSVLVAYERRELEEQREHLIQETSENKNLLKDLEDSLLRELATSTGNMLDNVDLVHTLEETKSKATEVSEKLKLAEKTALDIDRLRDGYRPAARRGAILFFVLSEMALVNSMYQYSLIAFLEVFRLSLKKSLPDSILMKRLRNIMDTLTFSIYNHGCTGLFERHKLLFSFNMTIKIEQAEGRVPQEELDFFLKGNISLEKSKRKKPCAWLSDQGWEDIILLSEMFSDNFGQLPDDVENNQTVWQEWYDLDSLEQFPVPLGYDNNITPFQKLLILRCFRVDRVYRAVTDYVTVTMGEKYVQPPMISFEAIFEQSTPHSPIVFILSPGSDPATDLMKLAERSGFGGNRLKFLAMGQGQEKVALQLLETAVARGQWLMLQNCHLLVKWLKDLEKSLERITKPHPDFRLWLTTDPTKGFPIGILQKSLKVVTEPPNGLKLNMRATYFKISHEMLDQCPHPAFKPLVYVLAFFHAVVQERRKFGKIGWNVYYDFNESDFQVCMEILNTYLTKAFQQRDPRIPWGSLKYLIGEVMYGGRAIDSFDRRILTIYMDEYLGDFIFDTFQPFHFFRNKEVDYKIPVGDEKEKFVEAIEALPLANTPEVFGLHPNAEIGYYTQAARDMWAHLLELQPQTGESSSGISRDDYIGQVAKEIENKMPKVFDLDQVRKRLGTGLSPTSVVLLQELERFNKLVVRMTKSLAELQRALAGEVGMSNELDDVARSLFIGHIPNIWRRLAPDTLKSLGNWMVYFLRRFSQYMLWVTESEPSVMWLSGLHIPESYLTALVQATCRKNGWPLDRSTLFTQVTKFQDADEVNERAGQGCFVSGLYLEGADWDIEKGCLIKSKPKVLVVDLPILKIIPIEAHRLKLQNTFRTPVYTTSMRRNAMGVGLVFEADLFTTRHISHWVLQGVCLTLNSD
Sequence of UniProt O15121 (O15121 whole entry, looked up): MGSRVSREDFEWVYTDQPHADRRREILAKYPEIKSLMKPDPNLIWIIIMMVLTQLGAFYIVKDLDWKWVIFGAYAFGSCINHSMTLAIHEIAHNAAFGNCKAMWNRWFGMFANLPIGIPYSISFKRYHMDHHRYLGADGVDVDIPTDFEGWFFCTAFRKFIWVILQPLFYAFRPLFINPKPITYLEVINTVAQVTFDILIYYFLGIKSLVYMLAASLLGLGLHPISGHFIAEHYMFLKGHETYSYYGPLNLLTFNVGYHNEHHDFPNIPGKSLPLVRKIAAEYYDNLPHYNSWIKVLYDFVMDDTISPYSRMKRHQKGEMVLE
Sequence of UniProt Q9NYP7 (Q9NYP7 whole entry, looked up): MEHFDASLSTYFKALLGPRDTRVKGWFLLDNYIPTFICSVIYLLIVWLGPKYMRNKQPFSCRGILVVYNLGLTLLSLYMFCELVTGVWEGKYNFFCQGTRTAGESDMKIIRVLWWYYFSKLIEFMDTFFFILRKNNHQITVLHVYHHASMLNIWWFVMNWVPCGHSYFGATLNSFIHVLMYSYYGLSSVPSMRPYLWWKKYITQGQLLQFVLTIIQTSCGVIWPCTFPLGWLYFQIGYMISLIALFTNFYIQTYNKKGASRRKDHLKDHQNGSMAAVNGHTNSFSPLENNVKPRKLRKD

Q: How did the log2 fold change turn out when CTNNB1 (UniProt P35222) was run?
A: The log2 fold change was -0.2 (inactive).

Q: How did the log2 fold change turn out when EXOSC10 (UniProt Q01780) was run?
A: The log2 fold change was 0.227 (inactive).

Q: For EXOC4 (UniProt Q96A65), which log2 fold change is on record?
A: The log2 fold change was -0.059 (inactive).

Q: How did the log2 fold change turn out when DEGS1 (UniProt O15121) was run?
A: Its log2 fold change is 0 (inactive).

Q: How did the log2 fold change turn out when DDX27 (UniProt Q96GQ7) was run?
A: The log2 fold change was 0.061 (inactive).

Q: With EDC4 (UniProt Q6P2E9) as the target, how does the log2 fold change read?
A: Its log2 fold change is 0.006 (inactive).

Q: For CTSV (UniProt O60911), which log2 fold change is on record?
A: The log2 fold change was 0.135 (inactive).

Q: CYB561A3 isoform 2 (UniProt Q8NBI2) was tested. Which log2 fold change did it give?
A: Its log2 fold change is 0.263 (inactive).

Q: With ERLIN2 (UniProt O94905) as the target, how does the log2 fold change read?
A: Its log2 fold change is -0.09 (inactive).

Q: For DPYSL2 (UniProt Q16555), which log2 fold change is on record?
A: Its log2 fold change is 0.262 (active).

Q: ELAC1 (UniProt Q9H777) was tested. Which log2 fold change did it give?
A: The log2 fold change was 0.049 (inactive).

Q: FAM50A (UniProt Q14320) was tested. Which log2 fold change did it give?
A: The log2 fold change was 0.056 (inactive).

Q: Which log2 fold change does the source give for FAM118A (UniProt Q9NWS6) here?
A: The log2 fold change was 0.207 (inactive).

Q: DIP2A (UniProt Q14689) was tested. Which log2 fold change did it give?
A: Its log2 fold change is 0.103 (inactive).

Q: How did the log2 fold change turn out when DHRS13 (UniProt Q6UX07) was run?
A: The log2 fold change was 0.026 (inactive).

Q: Which log2 fold change does the source give for ECPAS (UniProt Q5VYK3) here?
A: Its log2 fold change is 0.005 (inactive).

Q: DMAC1 (UniProt Q96GE9) was tested. Which log2 fold change did it give?
A: The log2 fold change was 0.038 (inactive).

Q: For DNAH10 (UniProt Q8IVF4), which log2 fold change is on record?
A: The log2 fold change was 0.052 (inactive).

Q: Which log2 fold change does the source give for DOCK8 (UniProt Q8NF50) here?
A: Its log2 fold change is -0.337 (inactive).

Q: For ERCC6 (UniProt Q03468), which log2 fold change is on record?
A: Its log2 fold change is -0.04 (inactive).

Q: Which log2 fold change does the source give for ETNK1 (UniProt Q9HBU6) here?
A: Its log2 fold change is -0.044 (inactive).

Q: With DYNC1I2 isoform 5 (UniProt Q13409) as the target, how does the log2 fold change read?
A: Its log2 fold change is 0.035 (inactive).

Q: CUX1 isoform 3 (UniProt P39880) was tested. Which log2 fold change did it give?
A: Its log2 fold change is 0.054 (inactive).

Q: CWF19L2 (UniProt Q2TBE0) was tested. Which log2 fold change did it give?
A: Its log2 fold change is -0.309 (inactive).

Q: Which log2 fold change does the source give for EIF2S3 (UniProt P41091) here?
A: Its log2 fold change is -0.027 (inactive).

Q: For CUTA isoform 2 (UniProt O60888), which log2 fold change is on record?
A: Its log2 fold change is -0.358 (inactive).

Q: EIF2AK1 (UniProt Q9BQI3) was tested. Which log2 fold change did it give?
A: The log2 fold change was -0.147 (inactive).

Q: With DNAH5 (UniProt Q8TE73) as the target, how does the log2 fold change read?
A: Its log2 fold change is -0.001 (inactive).

Q: With EPHX2 (UniProt P34913) as the target, how does the log2 fold change read?
A: Its log2 fold change is 0.062 (inactive).

Q: With EDEM2 (UniProt Q9BV94) as the target, how does the log2 fold change read?
A: Its log2 fold change is 0.09 (inactive).

Q: How did the log2 fold change turn out when ELOVL5 isoform 2 (UniProt Q9NYP7) was run?
A: Its log2 fold change is 0 (inactive).

Q: For DAXX (UniProt Q9UER7), which log2 fold change is on record?
A: Its log2 fold change is 0.247 (inactive).

Q: Which log2 fold change does the source give for CTSS (UniProt P25774) here?
A: Its log2 fold change is -0.043 (inactive).
